Assay outcomes: PubChem BioAssay, National Center for Advancing Translational Sciences (NCATS)
KDM5B inh = Primary screen for KDM5B Histone Demethylases FDH-coupled qHTS | Potency, µM (doses to about 57.7 µM), hits mostly inhibitors | AID 1347165, 2019 | actives 2.6% (n = 220,000) | KDM5B demethylase, FDH-coupled NADH fluorescence (FDH is formaldehyde dehydrogenase); also: nearly all actives have a fitted effect of over 70% in size
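KDM5BΔAP (200 nM final) in 50 mM HEPES pH 7.5, 0.01% Tween-20 was preincubated 10 min at RT with compound over a concentration range. Substrate mix (H3K4me3 12.5 µM, α-KG 25 µM, Fe²⁺, ascorbate, NAD⁺, FDH) was added, and NADH fluorescence change over 30 min gave dose-response curves.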
SNCA viab count = GF-AFC viability counterscreen for inhibitors of alpha-synuclein gene (SNCA) expression. HEK-293-SNCA-luc viability, GF-AFC fluorescence, 24 h. Potency, µM (series often up to 57.1 µM), hits mostly cytotoxic. actives 0.12% (n = 150,000). AID 1671193, 2021; also: nearly all actives have a fitted effect of over 30% in size
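Cytotoxicity counterscreen: after 24 h compound treatment of genome-edited SNCA-luciferase HEK-293 cells, live-cell protease substrate GF-AFC read by fluorescence after 30 min; activity scaled between DMSO (0%) and medium-only (-100%), curves Hill-fitted.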
IP6K1 inhibitor = Primary qHTS assay for small molecule inhibitors of Inositol hexaphosphate kinase 1 (IP6K1) | Inositol hexakisphosphate kinase 1 (Homo sapiens), Q92551 | IP6K1 kinase, ADP-Glo luminescence, 2 h; hits give low values | activity change, % (series mostly up to about 58 µM) | actives 0.81% (n = 140,000) | AID 1645851, 2021; in the data active = activity change below about -25%
Target sequence (Q92551 whole entry, looked up): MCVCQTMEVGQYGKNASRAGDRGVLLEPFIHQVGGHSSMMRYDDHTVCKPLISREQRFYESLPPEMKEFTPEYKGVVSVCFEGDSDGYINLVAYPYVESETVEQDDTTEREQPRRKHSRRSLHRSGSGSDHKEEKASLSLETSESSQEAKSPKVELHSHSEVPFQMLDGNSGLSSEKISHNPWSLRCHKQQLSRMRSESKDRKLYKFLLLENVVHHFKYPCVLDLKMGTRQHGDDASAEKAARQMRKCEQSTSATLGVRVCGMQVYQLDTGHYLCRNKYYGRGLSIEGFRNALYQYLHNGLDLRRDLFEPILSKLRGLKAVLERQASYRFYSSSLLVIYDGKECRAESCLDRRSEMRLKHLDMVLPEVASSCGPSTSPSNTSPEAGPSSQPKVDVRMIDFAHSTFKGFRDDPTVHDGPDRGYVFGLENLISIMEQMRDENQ
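ADP-Glo luminescence measures ADP made by human IP6K1 during a 2 h RT reaction with ATP/IP6 (mix at 1.3 mM/130 uM); top library doses 57.5 and 19.1 uM final.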
SNCA expr inh = Primary qHTS assay for inhibitors of alpha-synuclein gene (SNCA) expression | AID 1671194, 2021 | Potency, µM (doses to about 57.2 µM), most hits filed as inhibitors | actives 0.17% (n = 140,000) | HEK-293 SNCA-luciferase knock-in, luminescence, 24 h; also: nearly all actives have a fitted effect of over 45% in size
Of the large screens only hits and unclear results are named; the others gave an inactive call; ! = repeats disagree. Most compounds without a hit are left out; they make up all but 2.9% or so of the library. Unless noted, calls follow the shape of the dose curve; as a rule, active = well fitted curve in the direction sought with a large enough effect; inconclusive = small, poorly fitted or top-dose-only effect, or another doubt; inactive = no such curve, though single readings can be large; an effect the other way counts as inactive or inconclusive.

COc1cccc(-c2cc3c(=O)n(CCNC(=O)c4cc(F)cc(F)c4)ccn3n2)c1	none
COc1ccccc1-c1nc(C(=O)N(C)C)n2ccccc12	KDM5B inh 112µM
Cn1cnc(S(=O)(=O)NCC2Cn3cccc3CN2Cc2ccccc2)c1 (centres undefined)	KDM5B inh 28µM
Cc1ccc(C(=O)N2CCCC(C(=O)N3CCC(c4ccccc4)CC3)C2)cc1 (centres undefined)	none (no result: KDM5B inh)
O=C(NCCCn1cccn1)c1ccccc1OC1CCN(Cc2ccccn2)CC1	none
O=C(N1CCCC1)C1(CCO)CCN(c2ncccn2)C1 (centres undefined)	KDM5B inh 28µM
O=C(Nc1cccc(F)c1)N1Cc2[nH]cnc2C[C@H]1c1nc(-c2ccccc2)no1	KDM5B inh 28µM
O=S(=O)(NC1=NCN(Cc2ccccn2)CN1)c1ccccc1	none (no result: SNCA viab count, IP6K1 inhibitor, SNCA expr inh)
O=C(NCc1ccc(Cl)cc1)c1ccc2cc[nH]c2n1	KDM5B inh 112µM
CN(Cc1ccccc1)C(=O)CCNc1c(-c2cccc(F)c2)nc2cnccn12	KDM5B inh 25µM, SNCA viab count inconclusive
Cc1ccc(S(=O)(=O)Oc2ccc3c(c2)O/C(=C\c2ccccc2C)C3=O)cc1	none (no result: SNCA viab count, IP6K1 inhibitor, SNCA expr inh)
O=C(Nc1cccc(F)c1)N1Cc2[nH]cnc2C[C@H]1c1nc(-c2ccc(Cl)cc2)no1	SNCA viab count inconclusive
Fc1ccc(CN2CCC3(CC(Cc4ccccc4)=NO3)C2)cc1 (centres undefined)	KDM5B inh 32µM
CCCC(=O)N1Cc2ccccc2CC2(CCCCN2CC)C1 (centres undefined)	KDM5B inh 56µM
CC(C)c1nn(-c2c(Cl)cccc2Cl)c2nc(Cc3ccc(OCCO)cc3)[nH]c(=O)c12	SNCA viab count inconclusive, SNCA expr inh 0.19µM (no result: KDM5B inh)
COC(=O)[C@]12CCC(C)(C)C[C@@H]1[C@@H]1C(=O)C=C3[C@@]4(C)C=C(C#N)C(=O)C(C)(C)[C@@H]4CC[C@@]3(C)[C@]1(C)CC2	SNCA viab count 13.6µM, SNCA expr inh 8.57µM (no result: KDM5B inh, IP6K1 inhibitor)
NC(=O)c1c(OCc2c(F)cc(Br)cc2F)nsc1NC(=O)NCCCCN1CCCC1	SNCA viab count inconclusive, SNCA expr inh 6.07µM (no result: KDM5B inh)
N#Cc1ccc(Nc2nc(-c3ccc(O)cc3O)cs2)cc1C(F)(F)F	SNCA viab count 12µM (no result: KDM5B inh, SNCA expr inh)
COCCOc1nc(-c2ccc(Cl)c(Cl)c2)n(-c2ccc(NC(=O)CCl)cc2)n1	SNCA viab count 30µM! (no result: KDM5B inh)
COCCCNC(=O)c1ccc2c(c1)n(Cc1ccc(OC)cc1)c(=O)c1ccnn12	none
CNC(=O)N1CCC(C2CCN(C(=O)C3(C)CCCCC3)C2)CC1 (centres undefined)	none
O=C(NCC(F)(F)F)c1cc(C2CC2)nc2onc(C3CCNC3)c12 (centres undefined)	KDM5B inh 89µM, SNCA expr inh inconclusive
CCOc1nccnc1NC1CCN(C(=O)c2ccc(C)s2)CC1	KDM5B inh 28µM
O=C(NCc1cccc(F)c1)c1csc(N2CCN(c3ccc(Cl)cc3)CC2)n1	KDM5B inh inconclusive, SNCA expr inh inconclusive
Cc1cccc(NC(=O)Nc2ccc(C)n(CC(=O)O)c2=O)c1	KDM5B inh 20µM
COc1ccc(CC(=O)N2CCCN(c3cc(-c4ccc(OC)cc4)[nH]n3)CC2)cc1	KDM5B inh inconclusive
COCCN1Cc2ccc(NCC(C)C)nc2C(C)(C(=O)Nc2cccc(F)c2)C1 (centres undefined)	KDM5B inh 32µM
CC[C@@H]1[C@@H](OCc2ccccc2)c2ccccc2[S+](=O)([O-])N1CC(=O)OC	none (no result: KDM5B inh, SNCA viab count, SNCA expr inh)
Cc1c(-c2ccccc2)[nH]c2c(CNC(=O)CCn3cnnn3)cc(Cl)cc12	KDM5B inh 25µM
COc1ccc(OC)c(-c2noc(NCCc3ccc(Cl)cc3)n2)c1	none (no result: SNCA viab count, IP6K1 inhibitor, SNCA expr inh)
CN1CCC(Cn2ccc3c(N4CCOCC4)nc(-c4ccc5cn[nH]c5c4)cc32)CC1	KDM5B inh 35µM
COc1cc(/C=C(/C#N)S(=O)(=O)c2ccc(Cl)cc2)cc(OC)c1	none (no result: SNCA viab count, IP6K1 inhibitor, SNCA expr inh)
CC1CN(C)CCC1NC(=O)Cc1cccc(C(F)(F)F)c1 (centres undefined)	none (no result: SNCA viab count, IP6K1 inhibitor, SNCA expr inh)
COc1cccc(CN2CC3(CCN(C)C3)c3cc(C(=O)NC4CCCCC4)ccc32)c1 (centres undefined)	KDM5B inh 35µM, SNCA expr inh inconclusive
O=C(c1cc(C2CC2)nc2onc(C3CCNCC3)c12)N1CCC(F)CC1	none
Cc1noc(-c2ccc3c(c2)OCO3)c1C(=O)NCc1cccc(Cl)c1	KDM5B inh 31.6µM
